Assay outcomes as filed in PubChem BioAssay.
Only some compounds are listed: those with a hit (about 0.43% of all), similar ones and a draw of the others.
GAA glycogen = qHTS Assay for Inhibitors and Activators of Human alpha-Glucosidase Cleavage of Glycogen | Potency, µM (doses to about 76.4 µM), hits mostly inhibitors | Lysosomal alpha-glucosidase (Homo sapiens), P10253 | recombinant GAA, glycogen substrate, Amplex Red glucose oxidase fluorescence | AID 2100, 2009 | 0.38% of 300,000 active;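 further: the screen sought inhibitors and activators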
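Recombinant enzyme (4 nM final) with compounds titrated up to 77 uM and bovine liver glycogen (30 ug) in citrate pH 5.0, 0.01% Tween-20, 37 C 40 min. Released glucose detected by Amplex Red/glucose oxidase (Ex 573/Em 610); AC50 from Hill fits.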
GLA inh pH 4.5 = qHTS Assay for Inhibitors of Human alpha-Galactosidase at pH 4.5; activity change, negative = inhibition, % at 105 µM; purified enzyme, 4-MU-alpha-Gal fluorescence, pH 4.5; AID 1467, 2008; 230,000 tested, under 10 active; Alpha-galactosidase A (Homo sapiens), P06280
GAA inh = qHTS Assay for Inhibitors of Human alpha-Glucosidase as a Potential Chaperone Treatment of Pompe Disease. Lysosomal alpha-glucosidase (Homo sapiens), P10253. purified human GAA, 4-MU-alpha-glucoside fluorescence. Potency, µM (top dose mostly 76.9 µM), most hits filed as inhibitors. 0.005% of 200,000 active. AID 1466, 2008
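Enzyme (4 nM final) mixed with compound (up to 77 uM), then 4-MU-alpha-D-pyranoside (400 uM final) added; 20 min at room temperature, pH 5.0. Reaction stopped at pH 10, fluorescence read, AC50 derived by Hill fit.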
GLA spleen mod = qHTS Assay for Inhibitors and Activators of Human alpha-Galactosidase From Spleen Homogenate; Alpha-galactosidase A (Homo sapiens), P06280; human spleen homogenate, 4MU-alpha-Gal fluorescence, 40 min; Potency, µM (series often up to 80 µM), actives largely listed as inhibitors; 0.008% of 240,000 active; AID 2107, 2009
Target sequence (P06280 32-429 limits assumed): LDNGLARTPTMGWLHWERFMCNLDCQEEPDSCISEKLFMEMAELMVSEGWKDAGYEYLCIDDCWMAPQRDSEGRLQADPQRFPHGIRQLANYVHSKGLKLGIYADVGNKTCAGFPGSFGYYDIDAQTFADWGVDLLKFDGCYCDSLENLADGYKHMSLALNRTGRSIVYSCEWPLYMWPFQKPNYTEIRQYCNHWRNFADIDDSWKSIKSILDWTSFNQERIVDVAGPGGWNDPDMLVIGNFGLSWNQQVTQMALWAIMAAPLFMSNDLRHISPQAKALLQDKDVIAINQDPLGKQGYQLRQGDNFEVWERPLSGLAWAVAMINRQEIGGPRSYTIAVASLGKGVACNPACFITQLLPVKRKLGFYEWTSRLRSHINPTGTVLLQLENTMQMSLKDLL
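Fluorogenic readout (Ex 365/Em 440 nm) of 4-methylumbelliferone released from 1 mM 4-MU-alpha-galactoside by spleen homogenate, 40 min at 37C, pH 5.0. Data normalized to no-enzyme and enzyme controls; Hill-equation AC50 from compound titrations.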
GAA spleen mod = qHTS Assay for Inhibitors and Activators of Human alpha-Glucosidase From Spleen Homogenate; Lysosomal alpha-glucosidase (Homo sapiens), P10253; human spleen homogenate, 4-MU-alpha-glucoside fluorescence; Potency, µM (series often up to 79.9 µM), most hits filed as inhibitors; 0.006% of 240,000 active; AID 2112, 2009
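Enzyme source: human spleen homogenate, 1 ug/well. Buffer 50 mM citric acid/K phosphate pH 5.0, 0.01% Tween-20. 4-MU-alpha-glucoside 1 mM; 37 C x 40 min; NaOH/glycine stop; fluorescence.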
N370S GC = qHTS Assay for Inhibitors and Activators of N370S glucocerebrosidase as a Potential Chaperone Treatment of Gaucher Disease. Lysosomal acid glucosylceramidase (Homo sapiens), P04062. N370S GC spleen homogenate, 4MU-glucoside fluorescence. Potency, µM (highest dose often 59.4 µM), usual class: inhibitors. 0.092% of 330,000 active. AID 2101, 2009
Of the large screens only hits and unclear results are named; the others gave an inactive call. The call rests on the fitted dose curve; in most records, active means well fitted curve in the direction sought with a large enough effect; inconclusive means small, poorly fitted or top-dose-only effect, or another doubt; inactive means no such curve, though single readings can be large; an effect the other way counts as inactive or inconclusive.

CCOC(=O)/C=C/C(=O)OCC(=O)Nc1ccc(Cl)cn1	none
CCN(C(=O)CN1CCN(c2ccccc2O)CC1)c1c(N)n(Cc2ccccc2)c(=O)[nH]c1=O	GAA glycogen 9.9µM
O=C(c1cc(S(=O)(=O)N2CCOCC2)ccc1F)N1CCN(Cc2ccccc2)CC1	none
COc1ccccc1C(=O)NC(=S)Nc1ccc2[nH]c(=O)[nH]c2c1	none (no result: GLA inh pH 4.5, GAA inh, GLA spleen mod, GAA spleen mod)
Oc1ccccc1N=Cc1c(O)ccc2ccccc12	GAA glycogen inconclusive
COC(=O)C1=C(C)N(Cc2ccc(C)cc2)C(=O)/C1=C\c1ccc(O)c(OC)c1	GAA glycogen 28µM
CC(C)CC(=O)NC(=S)Nc1nc(-c2ccccc2)cs1	none
C=CCNc1nc(N2CCCC2)nc2ccccc12	GLA inh pH 4.5 inconclusive, GAA inh inconclusive, GLA spleen mod inconclusive
O=C(NNc1c2ccccc2nc2ccccc12)c1ccccc1O	none
Cc1c(N/C=C/C(=O)c2ccc(Cl)cc2)c(=O)n(-c2ccccc2)n1C	GAA glycogen 14µM
O=C(NCCN1CCN(S(=O)(=O)c2ccccc2)CC1)C(=O)Nc1ccc(F)cc1	none (no result: GLA inh pH 4.5, GAA inh, GLA spleen mod, GAA spleen mod)
COc1cccc(Nc2nc(-c3cccs3)nc3ccccc23)c1	N370S GC 13µM
O=C(NNc1c2ccccc2nc2ccccc12)c1ccc(O)cc1	GAA glycogen 11µM
CCOP(=O)(OCC)C(NC(=O)Nc1ccccc1)c1ccccc1 (configuration not stated)	none
Cc1cc[n+](-c2[nH]c(=O)sc2/C=N/N=C(\[O-])c2ccncc2)cc1	none (no result: GAA glycogen, GLA inh pH 4.5, GAA inh, GLA spleen mod, GAA spleen mod)
COc1ccc(C2NC3=C(CCC3)C3(C#N)C4(N=C(N)C23C#N)OCCO4)cc1 (configuration not stated)	GAA glycogen 22µM
CCOC(=O)Cc1csc(NC(=O)Cc2ccc(Cl)cc2)n1	none (no result: GAA inh)
CCOC(=O)c1c(CSc2ccccc2)n(C)c2cc(Br)c(OCC(O)CNC(CO)(CO)CO)cc12 (configuration not stated)	N370S GC 14µM
CCOc1cc(-c2nc3ccccn3c2NCC2CCCO2)ccc1O (configuration not stated)	GAA glycogen 25µM
COc1ccc(S(=O)(=O)Nc2c(C(=O)O)[nH]c3ccccc23)c(OC)c1	GAA glycogen 3.5µM
O=C(NC(=S)Nc1cccc2c(O)cccc12)c1ccccc1[N+](=O)[O-]	GAA glycogen 10µM (no result: GLA inh pH 4.5, GAA inh, GLA spleen mod, GAA spleen mod)
Cc1cc(C)nc(-n2nc(C)cc2Nc2ccccc2)n1	none
COc1ccc(C(=O)NNC(=O)CSc2nnc(-c3ccc(O)cc3)n2C)cc1	none
CCOC(=O)CSc1nnc(-c2cc(OC)c(OC)c(OC)c2)o1	none
COc1ccc(-c2nc(C#N)c(NCC3CCCO3)o2)cc1 (configuration not stated)	GAA glycogen 28µM
COc1ccc(OC)c(S(=O)(=O)NCc2cn3ccsc3n2)c1	GAA inh inconclusive
CCOC(=O)NC1(Nc2ccc(Cl)cn2)Oc2ccccc2O1	GAA glycogen 22µM
O=C(O)COc1ccccc1/C=C1\SC(=S)N(/N=C/c2ccccc2O)C1=O	GAA inh inconclusive
COC(=O)c1cc(NS(=O)(=O)c2cccc(Cl)c2)ccc1N1CCOCC1	none (no result: GAA inh)
CCOC(=O)C1CCCN(C(=O)CSc2ccc(Br)cc2)C1 (configuration not stated)	none
COc1cccc(CN(C)c2nc(-c3cccs3)nc3ccccc23)c1	N370S GC 1.6µM
CC(=O)/C=C(\C)Nc1ccccc1O	GAA glycogen 25µM (no result: GAA inh)
